Here are results for 36 compounds from PubChem BioAssay (NCATS).

SMILES strings stand for the structures. Records with an inconclusive call do not appear. The source made the active and inactive calls. Calls come from the whole dose curve; as a rule, active = well fitted inhibition curve with a large enough effect; inconclusive = small, poorly fitted or top-dose-only effect; inactive = flat fitted curve, though single readings scatter.

Assay [1] is described as follows: qHTS profiling for inhibitors of Plasmodium falciparum proliferation (AID 504749).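 For activity, negative = inhibition: 0% = DMSO vehicle and full inhibition = artemisinin control.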 Note: nearly all actives have a fitted effect of over 60% in size. The following applies: P. falciparum in erythrocytes, SYBR Green DNA, 72 h. Summed up:
(§1)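 P. falciparum-infected erythrocytes (0.3% parasitemia, 2.5% hematocrit final) were exposed to compounds for 72 h at 37 C in 5% CO2, then lysed with SYBR Green buffer overnight at room temperature; parasite DNA fluorescence was normalized to artemisinin and DMSO controls.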

The next assay deals with 3D7. The description is as above. The following applies: P. falciparum in erythrocytes, SYBR Green DNA, 72 h; series mostly up to 28.7 µM. The gist of the method:
as §1

Setting [2] is: at 28.7 µM (top of the series), parasite line A.
Setting [3] is: at 28.7 µM (top of the series), parasite line B.
Potency is the fitted concentration of half-maximal effect.

For `Nc1nccs1`, the activity, negative = inhibition in assay [1] (setting [2]) is 12.4% (inactive); in assay [1] (setting [3]), 11.4% (inactive). For the same compound, in the assay on 3D7, the Potency result is “inactive”.

Regarding `OCC1(CO)COC(C(Cl)(Cl)Cl)OC1`, the activity, negative = inhibition in assay [1] (setting [2]) is 2.06% (inactive); in assay [1] (setting [3]) it was 5.66% (inactive). Besides, the Potency entry with 3D7 is “inactive”.

On to `Cc1ccccn1`, for which the activity, negative = inhibition is 14.6% (inactive) in assay [1] (setting [2]) and 15% (inactive) in assay [1] (setting [3]). In addition, in the assay on 3D7, the Potency result is “inactive”.

As to `Cc1cccc(C)c1NC(=O)NC1=CCCN1C`, the activity, negative = inhibition in assay [1] (setting [2]) is 5.4% (inactive); in assay [1] (setting [3]) it was 1.38% (inactive). In the assay with 3D7, the Potency entry was “inactive”.

Consider `c1ccc(-n2cnnn2)cc1`, for which the activity, negative = inhibition in assay [1] (setting [2]) was 4.13% (inactive); in assay [1] (setting [3]), -7.64% (inactive). Besides, the Potency result in the assay on 3D7 was “inactive”.

In the case of `CC/C(=C(/CC)c1ccc(OP(=O)(O)O)cc1)c1ccc(OP(=O)(O)O)cc1`, the activity, negative = inhibition in assay [1] (setting [2]) was 13.6% (inactive); in assay [1] (setting [3]) it was -2.71% (inactive). The Potency result in the assay with 3D7 was “inactive”.

As for `c1ccc2c(c1)Sc1ccccc1N2CCN1CCCC1`, in the assay with 3D7, the Potency is 11.2 µM (active).

On to `CN(CCO)CC(O)Cn1cnc2c1c(=O)n(C)c(=O)n2C` (stereo not drawn) (tested in a mixture with another compound), for which the figures for the activity, negative = inhibition in assay [1] (setting [2]) and in assay [1] (setting [3]) were 12.7% (inactive) and 12.8% (inactive), respectively. Further, the Potency result in the assay on 3D7 was “inactive”.

With `NCC[C@H](O)C(=O)N[C@@H]1C[C@H](N)[C@@H](O[C@H]2O[C@H](CN)CC[C@H]2N)[C@H](O)[C@H]1O[C@H]1O[C@H](CO)[C@@H](O)[C@H](N)[C@H]1O`, the activity, negative = inhibition in assay [1] (setting [2]) was -7.43% (inactive); in assay [1] (setting [3]), 9.77% (inactive). The Potency entry with 3D7 was “inactive”.

For the compound `C=Cc1ccc(S(=O)(=O)O)cc1`, the activity, negative = inhibition was 12.2% (inactive) in assay [1] (setting [2]) and -6.31% (inactive) in assay [1] (setting [3]). Moreover, the Potency entry in the assay with 3D7 was “inactive”.

Consider `N[C@H](CC(=O)O)C(=O)O`, for which the activity, negative = inhibition in assay [1] (setting [2]) was 6.17% (inactive); in assay [1] (setting [3]), 8.93% (inactive). Also, the Potency result in the assay on 3D7 was “inactive”.

Take `CC(C)(Oc1ccc(C2CCCc3ccccc32)cc1)C(=O)O` (stereo not drawn): the activity, negative = inhibition in assay [1] (setting [2]) was 0.13% (inactive); in assay [1] (setting [3]), 7.8% (inactive). In addition, the Potency result in the assay on 3D7 is “inactive”.

For the compound `CCCCCCCCCCCCCCCCCC[N+](C)(C)CCC[Si](OC)(OC)OC`, the activity, negative = inhibition in assay [1] (setting [2]) is 12.9% (inactive). Also, the Potency entry in the assay on 3D7 is “inactive”.

On to `CN1CCc2c(c3ccccc3n2Cc2ccccc2)C1`, for which the activity, negative = inhibition in assay [1] (at 12.8 µM (top of the series), parasite line A) was -0.349% (inactive); in assay [1] (at 12.8 µM (top of the series), parasite line B), -7.12% (inactive). Moreover, the Potency entry with 3D7 is “inactive”.

Take `O=C1c2ccccc2CN2C(=O)c3ccccc3CN12`: the Potency entry in the assay with 3D7 is “inactive”.

For `CC(O)CN(C)C` (stereo not drawn), the results for the activity, negative = inhibition in assay [1] (setting [2]) and in assay [1] (setting [3]) were 11.7% (inactive) and -4.96% (inactive), respectively. The Potency result in the assay with 3D7 is “inactive”.

As for `CCCCC`, the activity, negative = inhibition was 7.05% (inactive) in assay [1] (setting [2]) and 20.9% (inactive) in assay [1] (setting [3]). Further, the Potency result in the assay with 3D7 is “inactive”.

`FC(F)(F)COCC(F)(F)F`: the activity, negative = inhibition in assay [1] (setting [2]) was 12.5% (inactive); in assay [1] (setting [3]) it was -2.69% (inactive). Further, the Potency result in the assay on 3D7 was “inactive”.

As to `ClC(Cl)Cl`, the values for the activity, negative = inhibition in assay [1] (setting [2]) and in assay [1] (setting [3]) were 5.74% (inactive) and 10.9% (inactive), respectively. The Potency result in the assay with 3D7 is “inactive”.

As for `CCOc1ccc(NC(=S)Nc2ccc(OCC)cc2)cc1`, the activity, negative = inhibition is 1.76% (inactive) in assay [1] (setting [2]) and -2.23% (inactive) in assay [1] (setting [3]). The Potency result in the assay with 3D7 was “inactive”.

Regarding `C[C@H](CCC(=O)O)[C@H]1CC[C@H]2[C@@H]3CC[C@@H]4C[C@H](O)CC[C@]4(C)[C@H]3C[C@H](O)[C@]12C`, in assay [1] (setting [2]), the activity, negative = inhibition was 0.235% (inactive). Further, in the assay on 3D7, the Potency entry is “inactive”.

`CC(C)CCC[C@@H](C)[C@H]1CC[C@H]2[C@@H]3CC=C4C[C@@H](O)CC[C@]4(C)[C@H]3CC[C@]12C`: the activity, negative = inhibition in assay [1] (setting [2]) is 4.96% (inactive); in assay [1] (setting [3]) it was -1.65% (inactive). For the same compound, the Potency entry with 3D7 is “inactive”.

In the case of `OC1OC[C@@H](O)[C@H](O)[C@@H]1O` (stereo partly drawn), in assay [1] (setting [2]), the activity, negative = inhibition was -2.48% (inactive). Moreover, in the assay with 3D7, the Potency entry is “inactive”.

In the case of `CC(C)CCCCCCc1ccc(O)cc1`, in assay [1] (setting [3]), the activity, negative = inhibition is -29% (inactive). The Potency entry in the assay with 3D7 was “inactive”.

For `Cn1c(=O)c2c(ncn2CCOC(=O)C(C)(C)Oc2ccc(Cl)cc2)n(C)c1=O`, in assay [1] (setting [2]), the activity, negative = inhibition was -0.561% (inactive). For the same compound, the Potency result with 3D7 is “inactive”.

Consider `CSCCC(N)C(=O)O` (stereo not drawn), for which the activity, negative = inhibition in assay [1] (setting [2]) was 6.14% (inactive); in assay [1] (setting [3]) it was 15.2% (inactive). Also, the Potency result in the assay on 3D7 was “inactive”.

Consider `CC(=O)Nc1ccc(OC(=O)c2ccccc2O)cc1`, for which the activity, negative = inhibition in assay [1] (setting [2]) is -9.69% (inactive); in assay [1] (setting [3]), 13.7% (inactive). In the assay with 3D7, the Potency entry is “inactive”.

With `CC(=O)Oc1cccc2c1C(=O)c1c(OC(C)=O)cc(C(=O)O)cc1C2=O`, the activity, negative = inhibition in assay [1] (setting [3]) is -5.47% (inactive). The Potency result in the assay with 3D7 was “inactive”.

On to `Cn1cc(NC(=O)c2cc(NC(=O)c3cc(NC=O)cn3C)cn2C)cc1C(=O)NCCC(=N)N`, for which the Potency in assay [1] (parasite line A) was 8.91 µM (active); in assay [1] (parasite line B), 11.2 µM (active); with 3D7, 10 µM (active).

For the compound `CCN(CC)CCCC(C)Nc1cc(/C=C/c2ccccc2Cl)nc2cc(Cl)ccc12` (stereo not drawn), the Potency in assay [1] (parasite line A) is 1.78 µM (active); in assay [1] (parasite line B), 2 µM (active); in the assay with 3D7, 1.41 µM (active).

Consider `O=C(O)[C@H]1C(=CCO)O[C@H]2CC(=O)N12`, for which the figures for the activity, negative = inhibition in assay [1] (setting [2]) and in assay [1] (setting [3]) were 6.84% (inactive) and 1.77% (inactive), respectively. Further, the Potency result in the assay with 3D7 is “inactive”.

`NC(N)=NCC1COc2ccccc2O1` (stereo not drawn): the Potency entry in the assay on 3D7 is “inactive”.

Take `NC(N)=O`: the figures for the activity, negative = inhibition in assay [1] (setting [2]) and in assay [1] (setting [3]) were 0.0876% (inactive) and -2.3% (inactive), respectively. Further, the Potency result with 3D7 is “inactive”.

With `CC1=C(/C=C/C(C)=C/C=C/C(C)=C/C(=O)Oc2c(C)c(C)c3c(c2C)CC[C@@](C)(CCC[C@H](C)CCC[C@H](C)CCCC(C)C)O3)C(C)(C)CCC1`, the figures for the activity, negative = inhibition in assay [1] (setting [2]) and in assay [1] (setting [3]) were 5.64% (inactive) and 7.26% (inactive), respectively. The Potency result in the assay on 3D7 is “inactive”.

For `OC/C=C/c1ccccc1`, in assay [1] (setting [2]), the activity, negative = inhibition is -0.356% (inactive). In the assay on 3D7, the Potency entry is “inactive”.

Regarding `CN1CCCC(CN2c3ccccc3Sc3ccccc32)C1` (stereo not drawn), the Potency entry in the assay on 3D7 was “inactive”.
